Experimental data: paper PMC7819943, “Rice protein-binding microarrays: a tool to detect cis-acting elements near promoter regions in rice”
Whole data set: some 35,000 sequences, median “fluorescence intensity (a.u.)” near 10,000, cut for the highest 2% near 52,000. This is one part of a sample in which the highest values are shown more often than they occur.

molecular target: T1, OsWOX13 (Oryza sativa, UniProt Q5QMM3 1-267); assay: protein-binding microarray (RPBM); PBS, 2% BSA, 51.3 ng/ul salmon testes DNA, 50 uM zinc acetate, 200 nM TF, 25 C, 1 h; high values mean tight binding; conditions: protein: recombinant; tags: N-terminal polyhistidine and DsRed monomer fusion (pET32a); label: CyDye5-dUTP incorporated in the synthesized complementary strand; 3' TTTTT single-stranded linker to array surface; dsDNA, one strand shown
T1 sequence: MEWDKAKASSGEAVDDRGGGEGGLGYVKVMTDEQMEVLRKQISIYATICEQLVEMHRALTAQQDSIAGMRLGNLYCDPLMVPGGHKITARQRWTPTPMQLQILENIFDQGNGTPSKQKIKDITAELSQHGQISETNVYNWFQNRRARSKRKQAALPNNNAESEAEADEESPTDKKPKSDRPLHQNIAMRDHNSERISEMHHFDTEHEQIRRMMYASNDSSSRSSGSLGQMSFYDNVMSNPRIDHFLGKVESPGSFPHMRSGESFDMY
Summary of the method: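 The binding signal is fluorescence intensity per array feature (arbitrary units). Readings came from an Axon 4000B scanner after a washed, 2% BSA-blocked, double-stranded custom Agilent array had been incubated for 1 h at 25 °C with 200 nM protein and 50 µM zinc acetate. The protein was a Ni–NTA-purified transcription factor fused N-terminally to polyhistidine and DsRed, expressed in E. coli BL21-CodonPlus.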

Row | Sequence | binding signal
1 | GTACAATTTTCATAATTTGCATAAATCGAAAAGAAAAGTGCGGAGTCACCTAGTGCAG | 12400 fluorescence intensity (a.u.)
2 | AGTTGATTGGTAAAGTGACATGCTTGAACACTGTTGGAGCCGGAGTCACCTAGTGCAG | 54000 fluorescence intensity (a.u.)
3 | ATATAATTATAATTTATTTTATTGTGACTTGATTTATCATCGGAGTCACCTAGTGCAG | 36400 fluorescence intensity (a.u.)
4 | GATTTGATTTAAATCTTGAATAAATTTAATAAAATCCTATCGGAGTCACCTAGTGCAG | 10000 fluorescence intensity (a.u.)
5 | ATGATTTTGTTTTGTTTTGCGAATAATTTTGGCGCCTCAACGGAGTCACCTAGTGCAG | 6150 fluorescence intensity (a.u.)
6 | TCTAACTGTGGATAATATCTGACAGGAAATTTGATATCAACGGAGTCACCTAGTGCAG | 6210 fluorescence intensity (a.u.)
7 | ACTTAATTAACTTGGTTCTTCCTTTAATTTCTAGCTATATCGGAGTCACCTAGTGCAG | 50100 fluorescence intensity (a.u.)
8 | ACATTTACTTAATTGTAAATATATATTTTGGTAATATATGCGGAGTCACCTAGTGCAG | 9650 fluorescence intensity (a.u.)
9 | ATTTGTATAATTGGAACCATGCCATTCCAACACAACAAAACGGAGTCACCTAGTGCAG | 6320 fluorescence intensity (a.u.)
10 | GTAGACTGATCACAATCTTTATTAGAATCGTTTAAGACACCGGAGTCACCTAGTGCAG | 6090 fluorescence intensity (a.u.)
11 | TGTAAATATATTATGATTGTAGTATAACTTATATAGTATTCGGAGTCACCTAGTGCAG | 10900 fluorescence intensity (a.u.)
12 | CTGGATTGATTGGGAGTGTTGGGTTTCGGGCTAGATCTGGCGGAGTCACCTAGTGCAG | 65200 fluorescence intensity (a.u.)
13 | CTACTATCAATCGACCAATTCCAATCTCATCGTTACAGGACGGAGTCACCTAGTGCAG | 4190 fluorescence intensity (a.u.)
14 | GTCATCATTGATTGATATGATTTTGTATGTGTGAGCAATGCGGAGTCACCTAGTGCAG | 59400 fluorescence intensity (a.u.)
15 | GTAATAATTGATTGGTTCAGAAATTAATCACTAATTGTCCCGGAGTCACCTAGTGCAG | 65000 fluorescence intensity (a.u.)
16 | CTAATCCCAGATTGCTAGTGATTAGCACGTAGATACATAGCGGAGTCACCTAGTGCAG | 21700 fluorescence intensity (a.u.)
17 | AAGTTTGATTGAAATTGGAACGATGTGACGGAAAAGTTGACGGAGTCACCTAGTGCAG | 35100 fluorescence intensity (a.u.)
18 | AGTCAATCAGTCAATCTGGACCGTCCACGGCAGAAGAAGTCGGAGTCACCTAGTGCAG | 30700 fluorescence intensity (a.u.)
19 | GGCTAATTTGGCGAGGTAATACGGTAGTATAGCACGGTTACGGAGTCACCTAGTGCAG | 10500 fluorescence intensity (a.u.)
20 | AATTAATAAAATAAATCTATTACAGTTAACTAAAGGTATTCGGAGTCACCTAGTGCAG | 5780 fluorescence intensity (a.u.)
21 | GGTAATAGAGAGACCACTAATAAAGATTGTTGTACCTGTGCGGAGTCACCTAGTGCAG | 3690 fluorescence intensity (a.u.)
22 | CACCATAACTAATTAACAAGCCACCTATTTCCTCTTGACACGGAGTCACCTAGTGCAG | 10800 fluorescence intensity (a.u.)

Row | Sequence | binding signal
23 | CTAATTAATCCGTTATTAGCACATATGTGTTACTGTAGCACGGAGTCACCTAGTGCAG | 12200 fluorescence intensity (a.u.)
24 | AACAAATAAATTACTATTAGAGTAGGATGTTCGGCAAAGTCGGAGTCACCTAGTGCAG | 7390 fluorescence intensity (a.u.)
25 | TTGATTGATTTGTTTGCACTCCATGAAATAAGTGAGGGCTCGGAGTCACCTAGTGCAG | 65200 fluorescence intensity (a.u.)
26 | TCTCTTCCTTGCTGTGGTGGCGGCGGGCGGGAGGGCGGCGCGGAGTCACCTAGTGCAG | 12700 fluorescence intensity (a.u.)
27 | TGTAATTATAATTTATTTTGTGATGAGTTGTTTTATCACTCGGAGTCACCTAGTGCAG | 55800 fluorescence intensity (a.u.)
28 | GTATAAATTTGGACAGATTGTGATTAGATTTATAGTCCTACGGAGTCACCTAGTGCAG | 29800 fluorescence intensity (a.u.)
29 | GTTGCAGATTGAGAGCCAAAGACATTATCTTGATTCTATCCGGAGTCACCTAGTGCAG | 13100 fluorescence intensity (a.u.)
30 | GGCTGACGTCTAAATAAATTTTGAGTAAATTACATTAGCGCGGAGTCACCTAGTGCAG | 15600 fluorescence intensity (a.u.)
31 | ATGTGATTATTTCGTCCTGCTGTAAACTTGGTGCAAGTGACGGAGTCACCTAGTGCAG | 18600 fluorescence intensity (a.u.)
32 | GCATCGGAATTTTGGATGTGATTGCCTGCATCGGATGGATCGGAGTCACCTAGTGCAG | 18200 fluorescence intensity (a.u.)
33 | CCCAATTAAATAATGCCAATTGGGTTTGATCTAATGCTGGCGGAGTCACCTAGTGCAG | 15200 fluorescence intensity (a.u.)
34 | CGTAATTGTTTAGTTGCAAAAGGATAAGCACCAAACCAAACGGAGTCACCTAGTGCAG | 12400 fluorescence intensity (a.u.)
35 | GATTTAATTTATTTTGGTAATGATTTGTGGATGATTTTGGCGGAGTCACCTAGTGCAG | 31600 fluorescence intensity (a.u.)
36 | GTCTCGTAATTTTCTGTTGAACTATGTAATTGATTTCTTTCGGAGTCACCTAGTGCAG | 10500 fluorescence intensity (a.u.)
37 | TTGTATAAATTGCTATTAGATTGGCTATATATGAATTAGACGGAGTCACCTAGTGCAG | 37500 fluorescence intensity (a.u.)
38 | GTTGATTTGTGTTTTGACTTTTGAAAAGACTACTGTTACTCGGAGTCACCTAGTGCAG | 27500 fluorescence intensity (a.u.)
39 | CGTGAGTGAAATTTTAATTACGTGTACATATAGGGGAGTACGGAGTCACCTAGTGCAG | 20500 fluorescence intensity (a.u.)
40 | TCTAAATCATTTTAATCATGGTACAGATCTACTGATAATACGGAGTCACCTAGTGCAG | 7740 fluorescence intensity (a.u.)
41 | CCATTACGTGATCACAGATTGATCAAGAAATGCTTGACGACGGAGTCACCTAGTGCAG | 19600 fluorescence intensity (a.u.)
42 | TTTATTGATTGAGAGGAACTATCTACCTCTGTAATGACATCGGAGTCACCTAGTGCAG | 46600 fluorescence intensity (a.u.)
43 | CATATGACCAGTTTAACTGCCATCATGCAGACACACAGGACGGAGTCACCTAGTGCAG | 3410 fluorescence intensity (a.u.)
